Most compounds without a hit are left out; they make up all but 3.5% or so of the library.
GPR151 activ: activates the human receptor GPR151; Q8TDV0; PathHunter beta-arrestin GPR151 cells, luminescence; activation, % at 11.2 µM; 650,000 tested, 1% active; in the data active = activation above about 4.9%
TEAD-YAP inh: TEAD-YAP interaction inhibition | HEK-TIYL cells, TEAD-Gal4/YAP UAS-luciferase luminescence | inhibition, % at 9.12 µM | 640,000 tested, 1.4% active | AID 1259422; in the data active = inhibition above about 32%
FBW7 act: activators of human E3 ligase FBW7; Q969H0; AlphaScreen FBW7–phospho-cyclin E peptide binding, activator screen; normalized activity (activation), % at 26.1 µM; 650,000 tested, 0.13% active; AID 1259310; in the data active = normalized activity above about 1.9%;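 also: purified mutant Fbw7 with reduced substrate affinity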
MITF primary: human MITF inhibition, primary screen. O75030. AlphaScreen MITF homodimerization, bead proximity signal. inhibition, % at 2.6 µM. 650,000 tested, 0.91% active. AID 1259374; in the data active = inhibition above about 50%
Target sequence (O75030 whole entry, looked up): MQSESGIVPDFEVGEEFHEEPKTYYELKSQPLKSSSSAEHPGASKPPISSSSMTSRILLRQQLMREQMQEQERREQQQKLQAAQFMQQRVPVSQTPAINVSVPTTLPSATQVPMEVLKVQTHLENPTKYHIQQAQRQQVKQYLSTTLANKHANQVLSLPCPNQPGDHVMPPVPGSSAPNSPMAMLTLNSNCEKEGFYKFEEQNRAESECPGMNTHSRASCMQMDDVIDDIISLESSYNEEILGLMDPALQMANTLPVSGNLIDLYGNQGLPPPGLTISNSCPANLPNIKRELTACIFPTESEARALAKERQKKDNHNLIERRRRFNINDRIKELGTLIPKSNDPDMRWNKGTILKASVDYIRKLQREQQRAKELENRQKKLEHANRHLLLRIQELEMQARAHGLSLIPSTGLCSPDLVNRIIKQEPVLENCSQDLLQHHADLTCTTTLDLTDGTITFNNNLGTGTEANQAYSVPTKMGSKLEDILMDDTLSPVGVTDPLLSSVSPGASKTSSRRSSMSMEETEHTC
Each line names hits and unclear results; the compound was inactive in the other large screens.

COC(=O)COc1cc2c(C(=O)OC)c(C)oc2cc1Br	none
O=C(O)CCc1nn2c3ccccc3n(CCN3CCCCC3)c2nc1=O	none
Cc1ccc(Cn2c(NCCO)nc3c2c(=O)n(C)c(=O)n3C)cc1	TEAD-YAP inh 42
COc1ccc(C2C(=O)N(C3CCCCCC3)CC(=O)N2CCc2ccc(Cl)cc2)cc1 (centres undefined)	none
COc1ccc(S(=O)(=O)N2CCOc3ccccc32)cc1	TEAD-YAP inh 49
CC12CNCC(C)(CN(Cc3ccccc3)C1)C2=O	none
CCC(=O)NC(Nc1sc2c(c1C#N)CCN(Cc1ccccc1)C2)(C(=O)OC)C(F)(F)F (centres undefined)	none
O=C1/C(=C\C=C/c2ccco2)C(C(F)(F)F)=NN1c1ccccc1	MITF primary 65
O=C(Nc1ccccc1Br)c1cc([N+](=O)[O-])ccc1N1CCOCC1	TEAD-YAP inh 50
COc1ccc(CN2CCN(CCCc3ccccc3)C(CCO)C2)c(O)c1 (centres undefined)	none
Cc1cccc(OCC(=O)Nc2ccc(F)c([N+](=O)[O-])c2)c1	TEAD-YAP inh 32
CC(C)n1c(SCc2ccccc2Cl)nc2c1c(=O)[nH]c(=O)n2C	TEAD-YAP inh 43.4
CC(C)N(CCNc1nc(Nc2ccncc2)nc2c1ncn2-c1ccsc1)C(C)C	none
COc1ccccc1NC(=O)Cn1cnc2sc(C(=O)Nc3ccc(C)c(F)c3)c(C)c2c1=O	FBW7 act 1.9
O=S(=O)(NCC(c1cccs1)S(=O)(=O)c1ccccc1)c1cccs1 (centres undefined)	none
NC(CO)C(=O)NNCc1ccc(O)c(O)c1O (centres undefined)	MITF primary 88
COc1ccc(-c2cn3ccccc3n2)cc1	TEAD-YAP inh 66
COc1ccc(-c2nc3ncnc(NCc4cccc(C(F)(F)F)c4)c3[nH]2)cc1	TEAD-YAP inh 46
Cc1ccc(C(=O)NC(=S)Nc2cc(-c3nc4ncccc4o3)ccc2Cl)cc1	none
O=C1NC(=S)N/C1=C/c1ccc(O)c(O)c1	MITF primary 87.3
O=c1[nH]c2cc([N+](=O)[O-])ccc2nc1/C=C(\O)c1ccccc1	none
COc1cc(C2C(C#N)=C(N)Oc3ccc4ccccc4c32)cc(OC)c1OC (centres undefined)	TEAD-YAP inh 48
CC1CCN(c2nc(-c3ccc(C(C)(C)C)cc3)nc3ccccc23)CC1	TEAD-YAP inh 49.4
O=C(OC[C@H]1O[C@H](OC(=O)c2cc(O)c(O)c(OC(=O)c3cc(O)c(O)c(O)c3)c2)[C@H](OC(=O)c2cc(O)c(O)c(OC(=O)c3cc(O)c(O)c(O)c3)c2)[C@@H](OC(=O)c2cc(O)c(O)c(OC(=O)c3cc(O)c(O)c(O)c3)c2)[C@@H]1OC(=O)c1cc(O)c(O)c(OC(=O)c2cc(O)c(O)c(O)c2)c1)c1cc(O)c(O)c(OC(=O)c2cc(O)c(O)c(O)c2)c1	MITF primary 112
CCCNC1=C(N2CCCCC2)C(=O)c2ccccc2C1=O	TEAD-YAP inh 93
CCCCOc1ccc(-c2nn(-c3ccccc3)cc2/C=c2\sc3nc(=O)c(C)nn3c2=O)cc1C	none
O=C(c1ncn[nH]1)N1CCN(c2ccc([N+](=O)[O-])c(NCc3ccc(Cl)cc3)c2)CC1	FBW7 act 3.9
C=CCNC(=O)c1ccc(C)nc1NCc1cccnc1	FBW7 act 1.9
COC(=O)C1=C(C)OC(N)=C(C#N)C1c1cccc(OC)c1 (centres undefined)	none
CCc1cc(NCc2ccco2)n2nc3nc(C)cc(C)c3c2n1	FBW7 act 252
COc1cccc(-n2c(SCC(=O)N3CCCC3)nc3n[nH]c(C)c3c2=N)c1	TEAD-YAP inh 43
CC(C)NC(=O)C1CCCN1C(=O)Nc1ccccc1[N+](=O)[O-] (centres undefined)	none
COc1cccc(N2C(=O)CC(N3CCN(Cc4ccc5c(c4)OCO5)CC3)C2=O)c1 (centres undefined)	none
O=[N+]([O-])c1cccc(C=NCc2ccccc2)c1	none
Cc1cc(Nc2ccc(N3CCOCC3)cc2)nc(Nc2ccccc2)n1	TEAD-YAP inh 66.1
CCOc1ccccc1NC(=O)CN1CCN(CC)C(=O)C1=O	none
CCOc1ccccc1C1C(C#N)=C(SCC(=O)Nc2ccc(C)c(C)c2)NC(C)=C1C(=O)OC (centres undefined)	none
CCOc1ccc(/C=C2\SC(=S)N(CCCC(=O)O)C2=O)cc1	TEAD-YAP inh 79.2
COc1cccc(CCc2nc3ccc(-c4cn[nH]c4)cc3s2)c1	none
COc1cccc(-c2cn3nc(C)c(C)nc3n2)c1	none
CCCCCc1ccc(-c2ccc(C(=O)Oc3ccc(OCCCC)cc3)cc2)nc1	none
CCN(CC)c1ccc(/C=N/Nc2ccccc2[N+](=O)[O-])c(O)c1	TEAD-YAP inh 40
Cc1[nH]c(=O)c(-c2noc(C3COc4ccccc4O3)n2)cc1-c1ccncc1 (centres undefined)	none
CCC1CCCCN1CCN1C(=O)C2C(C(=O)Nc3cc(Cl)cc(Cl)c3)C3C=CC2(O3)C1C(=O)NC1CCCCC1 (centres undefined)	none
O=C1C(=O)N(Cc2cccc3ccccc23)c2ccc(Br)cc21	none
CC(=O)N1CCC2(CC1)OCc1cc(-c3cccc(F)c3)ccc1O2	none

Screening data as filed in PubChem BioAssay.
